# Measured values published in ChEMBL document CHEMBL3988442, “University of Dundee, Small-Polar-MMV Screening Library” (2021).
# Screen size: about 48,000 compounds; about 13,000 (27%) showed an effect of 50% or more. The list shows a part of the results.
# Tested on: Wolbachia pipientis
# Assay: Anti-Wolbachia Cell-Based Screen
# Assay type: functional
# Parameters: scale not given: in the data most compounds retested in dose-response had high values
# Settings: 5 µM
row,Structure (SMILES),Percent Effect [%]
1,Cc1cc(C(=O)N2CCC(c3nccn3CCCN(C)C)CC2)no1,1.64
2,CCn1cnnc1CNC(=O)N(C)Cc1cccc(OC(F)F)c1,110.2
3,CN(C)C(=O)N1CCN(C(=O)C(c2ccccc2F)N(C)C)CC1 (stereo not given),0.4283
4,Cc1cccc(Oc2ccccc2CNC(=O)C2CCC(=O)NC2)c1 (stereo not given),96.69
5,COc1ccc(F)cc1C(=O)N(C)Cc1cc(C)on1,2.319
6,CC(Cn1cccn1)NCc1csc(-c2ccccc2F)n1 (stereo not given),0.9927
7,O=S(=O)(CCNCc1ccc2c(c1)CCO2)N1CCOCC1,0.3646
8,Fc1cc(F)cc(CN2CCC(c3cc4ncccc4cn3)CC2)c1,115.3
9,Cc1nc2c(c(Nc3ccccn3)n1)CN(S(C)(=O)=O)CC2,109
10,Cc1ccc(NC2CCN(C(=O)CCc3ccco3)CC2)nn1,-2.742
11,CS(=O)(=O)CCN1CCSCC1c1ccc(Cl)cc1 (stereo not given),-3.973
12,COc1ccc(/C=C/CN2CCC3(CC2)CN(C)C(=O)O3)cc1,-13.05
13,CCOCCn1nnc(C2(NC(=O)c3ccccc3)CCCC2)n1,-1.903
14,Cc1nn(-c2ccccc2)c(C)c1-c1ccnc(N2CCCOCC2)n1,7.099
15,CC(C)n1cnnc1CN(C)Cc1cnc(-c2cccs2)nc1,3.781
16,O=C(O)c1ccccc1C1CCN(C2CCN(c3ccccc3)CC2)C1 (stereo not given),1.292
17,CC(C)CCNC(=O)C(c1cccc(F)c1)N(C)C (stereo not given),-2.485
18,CC(c1ccccc1)N1CCC(NC(=O)CCc2ccsc2)CC1 (stereo not given),5.953
19,CCOC(=O)NC(C(=O)NCc1ccc(N2CCCCC2)nc1)C(C)C (stereo not given),2.776
20,CC(NC(=O)CCCOc1cccc(F)c1)c1ccncc1 (stereo not given),-15.4
21,O=C(O)C(F)(F)F.O=C1CC(c2ccncc2)C2(CCN(C(=O)NC3CC3)CC2)N1 (stereo not given),-11.64
22,Cc1cnc(CN2CCCC(c3nc4ccccc4n3C(C)C)C2)o1 (stereo not given),-8.983
23,N#CC1(NC(=O)CNCCn2cccn2)CCCCC1,0.8723
24,Cc1nn(C)c(N(C)C)c1CNCc1cccnc1N1CCOCC1,75.62
25,Cc1ccc(C2(O)CCN(C(=O)CCn3ccc(=O)[nH]c3=O)CC2)nc1,97.51
26,Cc1cc(CN2CCC(C(=O)O)(n3ccc(-c4ccco4)n3)CC2)on1,185.7
27,CC(C)N1CC2(CCC1=O)CCN(C(=O)c1cc(F)ccc1Cl)CC2,-13.76

row,Structure (SMILES),Percent Effect [%]
1,NC(=O)CCN(C(=O)CSc1ccc(F)cc1)c1ccc(F)cc1,-8.487
2,Cc1nc(N2CCN(C)CC2)ncc1C(=O)N1CCCCCC1,100.3
3,Cc1csc(CNC(=O)N(C)Cc2cnn(C)c2)n1,7.256
4,Cc1ccc(OCC(=O)NC2CCN(S(C)(=O)=O)CC2)cc1,137.9
5,Cc1ccc(NC(=O)N(C)Cc2cnn(C)c2)cc1OCC(F)F,-4.297
6,CC(C)C(=O)N1CCN(Cc2ccccn2)CC2(CC(=O)N(C)C2)C1.O=C(O)C(F)(F)F.O=C(O)C(F)(F)F (stereo not given),98.24
7,CC(Cc1ccco1)NC(=O)Nc1cnn(CC(N)=O)c1 (stereo not given),6.71
8,COCc1nc(CN2CC(=O)N(C)c3ccccc3C2=O)no1,-2.193
9,CCc1cc(C(=O)N2CCCC2c2nc(O)cc(CC)n2)on1 (stereo not given),115.5
10,Cc1cnn(C2CCCN(C(=O)c3cn4ccccc4n3)C2)c1 (stereo not given),104.2
11,COc1ccc(-c2nc(CN3CCc4c(ncn4C)C3)cs2)cc1,30.48
12,c1cnc(Nc2cncc(C3CCCN(c4ncccn4)C3)n2)nc1 (stereo not given),144.2
13,O=c1cc(N2CCCC2)cnn1CC(F)F,95.3
14,Cn1nc(C#N)c2c1CN(C(=O)c1nc[nH]n1)CCC2,-49.74
15,Cn1ccnc1CN1CCN2C[C@H](OCc3ccccc3)C[C@H]2C1.O=C(O)C(F)(F)F.O=C(O)C(F)(F)F,-3.164
16,Cc1nnc2n1CC(CNc1ncnc3ccccc13)CC2 (stereo not given),-0.4612
17,CC(C)(C)CN1CCN2C(=O)N(C3CCCCC3)C[C@H]2C1,-7.444
18,CCCN1CCN(C(=O)c2cccnc2)CC1,10.45
19,Cc1noc(C)c1CNC(=O)NCCOc1ccc(F)cc1F,-6.419
20,CN(CC(O)C1CC1)C(=O)Nc1ccc(F)c(-n2cccc2)c1 (stereo not given),2.69
21,CCn1cc(CN2CCN(Cc3cccc(OC)c3)C(=O)C2)cc1C#N,-7.886
22,Cc1ccc(CNC(=O)N2CCCC(NS(C)(=O)=O)C2)cc1 (stereo not given),112.9
23,O=C(NCc1nnnn1-c1ccccc1)c1ccc(C2CCCO2)s1 (stereo not given),107.3
24,CC(C)CCn1cc(C(C(=O)O)N2CCC(N3CCSCC3)CC2)cn1 (stereo not given),123.7
25,COCCOc1ccc(NC(=O)N(C)Cc2ccsc2)cn1,-6.376
26,CCn1ncc2c1C(COC)N(C(=O)c1cscn1)CC2.O=C(O)C(F)(F)F (stereo not given),99.84
27,O=C(Cc1cccs1)N1CCOCC1c1ccccc1 (stereo not given),-1.023

row,Structure (SMILES),Percent Effect [%]
1,CC(C)(CNC(=O)C(C)(C)Oc1ccc2c(c1)CCCC2=O)C(N)=O,-6.308
2,O=S(=O)(c1ccc(F)cc1Cl)N1CCCC1c1ccncc1 (stereo not given),106.2
3,Nc1cc2c(nn1)CCN(C(=O)CC1CCCC1)C2,-4.566
4,CCC(CNS(C)(=O)=O)Oc1ccccc1C (stereo not given),8.016
5,Cc1ccc(CN(CC(=O)NCC2CCOC2)c2ccc(F)cc2)o1 (stereo not given),-9.674
6,CC(C)(C)c1ccc(-c2n[nH]c3c2CN(CC2CCOC2)CC3)cc1 (stereo not given),5.17
7,CCc1cc(N(C)Cc2c(C)nn(C)c2C)n2nccc2n1,-6.903
8,Cc1cc(C)nc(C2CCN(c3ccncn3)C2)n1 (stereo not given),136
9,Cc1cc(C(C)(O)CNC(=O)c2ccc(Br)o2)c(C)o1 (stereo not given),-12.89
10,CNC(=O)NC(=O)CN(CC(C)O)c1ccccc1 (stereo not given),1.255
11,CC(=O)Nc1nc(CN2CCCC2c2cnn(C)c2)cs1 (stereo not given),-2.623
12,CNC(=O)CCN1CCCCCC1c1ccc(C)o1 (stereo not given),-114
13,CN(CCc1cnn(C)c1)C(=O)CN1C(=O)OC[C@@H]1c1ccccc1,-15.8
14,CS(=O)(=O)NC[C@]12COC[C@H]1CN(C(=O)c1ccncn1)C2,0.7032
15,CC(=O)N1CC2(CCN(C(=O)C3CC3)CC2)c2cc(C)ccc21,-2.981
16,CCn1cnnc1Cc1nc2c([nH]1)CC(c1ccc(Cl)cc1)CNC2=O (stereo not given),5.995
17,Cn1cnc2c1C(COCc1cccnc1)N(Cc1ccccn1)CC2 (stereo not given),-4.63
18,COc1ccc(CC(=O)Nc2c(C)nc(N3CCCC3)nc2C)cc1,3.23
19,COCCCC(=O)Nc1cccnc1N1CCCCC1,0.2962
20,Cc1cc(CN(C)C(=O)NC2CCN(Cc3ccccc3)C2)no1 (stereo not given),-11.75
21,CCN(CCc1nc2cc(C)ccc2[nH]1)C(=O)[C@@H](N)COC,2.321
22,CN(CCO)Cc1nnc(C2CCN(C3CCCCC3)CC2)n1C,6.504
23,Cc1ccc(CC(=O)NCC(Cc2ccc(F)cc2)C(N)=O)cn1 (stereo not given),110.1
24,CC(C)c1nccn1CCC(=O)N1CCCC1c1cccn1C (stereo not given),1.985
25,CC(C)OCc1cccc(NC(=O)N(C)Cc2ncnn2C)c1,-5.342
26,Cc1nc(N2CCN(C(=O)c3ccccc3)CC2)c2cnn(C)c2n1,113.9
27,NC(=O)C1(c2cnccn2)CCCN1Cc1cc2ccccc2o1 (stereo not given),-3.809

row,Structure (SMILES),Percent Effect [%]
1,CCc1ncnc2c1CCN(CCOC)CC2.O=C(O)C(F)(F)F,104.9
2,COc1cccc(Nc2nc(-c3ccncc3)nc3c2CNCC3)c1.Cl,140.9
3,CCOCC1CN(C(=O)COc2ccccc2C)Cc2ncn(C)c21.O=C(O)C(F)(F)F (stereo not given),-10.67
4,CN(C)CCOCc1cncc2c1CCN(C(=O)C1CCOCC1)C2.O=C(O)C(F)(F)F.O=C(O)C(F)(F)F,112.9
5,CCOCC1CN(CCOc2ccc(Cl)cc2)Cc2c1cnn2C.O=C(O)C(F)(F)F.O=C(O)C(F)(F)F (stereo not given),-5.642
6,Nc1cc2c(nn1)CCN(C(=O)c1ccc(Oc3cccnc3)cc1)C2,5.491
7,COc1cccc(-c2ccc3nc(C4CCN(C(C)=O)CC4)nn3c2)c1,108.3
8,Cc1nc(C2CCCN(C(=O)CCCOc3cccc(F)c3)C2)no1 (stereo not given),-2.46
9,CCCn1cnnc1-c1nc2c([nH]1)CC(c1ccc(Cl)cc1)CNC2=O (stereo not given),14.47
10,Cc1c(C(C)NC2CCOCC2)cnn1-c1ccc(F)cc1F (stereo not given),-3.497
11,CNC(=O)c1cc(-n2ccnc2-c2cnc(N(C)C)nc2)ccc1OC,-13
12,CCOCCC(=O)NCC(C)c1ccsc1 (stereo not given),1.929
13,COc1cc(CNC(C)c2nnc3n2CCC3)cc(OC)c1 (stereo not given),10.34
14,CC(C)c1cc(-c2nn3c(C(C)C)nnc3s2)[nH]n1,-17.87
15,Cc1ccc(OCC(=O)N(C)Cc2cccc(F)c2)cn1,7.779
16,CCOc1cccc(CCNC(=O)Cc2ccn[nH]2)n1,-27.67
17,CCOC(=O)N1CCC(OC)c2ccccc2N(C)C(=O)C1 (stereo not given),82.02
18,Cc1ccccc1OCC1CCCN(C(=O)CNC(=O)N(C)C)C1 (stereo not given),1.963
19,CCS(=O)(=O)NC[C@]12COC[C@H]1CN(Cc1ccsc1)C2.O=C(O)C(F)(F)F,-7.396
20,O=C(Cc1cccs1)NC1CCN(c2cccc(F)c2)CC1,-15.75
21,CCn1c(CN2CCCC(Cn3cncn3)C2)nc2c(F)cccc21 (stereo not given),-3.133
22,COc1cccc(CC2CCCN2CCCO)c1 (stereo not given),13.01
23,Cc1ccc(NC(=O)[C@H]2C[C@H](C(=O)O)CN(CC3CC3)C2)cn1,109.3
24,CN(CC1Cc2ccccc2CN1C)c1nc(N)nc2c1CCNCC2 (stereo not given),-3.797
